Values joined by “and” are separate entries in the source; they are usually repeats but may differ in a detail not shown here. Identical values can stand only once. The campaign covered roughly 5,500 compounds. About 2,000 (36%) were called active. Inconclusive results (about 18%) are left out. Cut-off read from the data, not from the text of the source: active = normalized growth mostly below about 0.91 (no sharp cut-off); inconclusive = no clear call, values can overlap the other calls; inactive = mostly above about 0.92. This is one part of the list.
Experiment: chemical genetic growth profiling, strain panel (AID 1159580);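 note: tested at 20 µM; growth read once vehicle control cultures reached saturation at 30 °C; 1 = growth at the plate median or of vehicle wells; lower values mean less growth of the strain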
Conditions: S. cerevisiae deletion strains, growth OD

Measured: normalized growth

CCCCCCCCCCCCCCCC(=O)OC/C=C(C)/C=C/C=C(C)/C=C/C1=C(C)CCCC1(C)C
inactive: locus YAL013W, strain DEP1, active compounds read low 0.994 | locus YAL021C, strain ccr4, active compounds read low 1.04 | locus YAL026C, strain drs2, active compounds read low 1.02 | locus YAL030W, strain snc1, active compounds read low 1.03 | locus YBL061C, strain skt5, active compounds read low 1.02 | locus YBR009C, strain hhf1, active compounds read low 0.995 | locus YBR021W, strain FUR4, active compounds read low 0.977 | locus YBR023C, strain chs3, active compounds read low 1 | locus YBR171W, strain sec66, active compounds read low 1.02 | locus YBR229C, strain ROT2, active compounds read low 0.992 | locus YBR231C, strain swc5, active compounds read low 0.931 | locus YBR279W, strain paf1, active compounds read low 1.01 | locus YCL011C, strain gbp2, active compounds read low 1 | locus YCL016C, strain dcc1, active compounds read low 1 | locus YCL029C, strain bik1, active compounds read low 0.999 | locus YCL069W, strain vba3, active compounds read low 1.01 | locus YCR088W, strain abp1, active compounds read low 1.02 | locus YDL005C, strain med2, active compounds read low 1.03 | locus YDL035C, strain GPR1, active compounds read low 0.978 | locus YDL040C, strain nat1, active compounds read low 1.01 | locus YDL074C, strain BRE1, active compounds read low 1 | locus YDL101C, strain DUN1, active compounds read low 0.993 | locus YDL185W, strain tfp1, active compounds read low 0.992 | locus YDL192W, strain arf1, active compounds read low 0.994 | locus YDR001C, strain nth1, active compounds read low 1.02 | locus YDR069C, strain doa4, active compounds read low 1 | locus YDR101C, strain arx1, active compounds read low 1.02 | locus YDR137W, strain rgp1, active compounds read low 1.03 | locus YDR150W, strain NUM1, active compounds read low 1 | locus YDR159W, strain sac3, active compounds read low 0.963 | locus YDR162C, strain NBP2, active compounds read low 0.973 | locus YDR195W, strain ref2 1.04 | locus YDR297W, strain sur2, active compounds read low 1.03 | locus YDR318W, strain mcm21, active compounds read low 0.999 | locus YDR334W, strain swr1, active compounds read low 1.03 | locus YDR335W, strain msn5, active compounds read low 1.04 | locus YDR388W, active compounds read low 1.02 | locus YDR392W, strain spt3, active compounds read low 1.05 | locus YDR502C, strain sam2, active compounds read low 0.994 | locus YEL003W, strain gim4, active compounds read low 1.01 | locus YEL037C, strain rad23, active compounds read low 1.02 | locus YEL061C, strain CIN8 (second series), active compounds read low 1.02 | locus YEL061C, strain CIN8, active compounds read low 0.993 | locus YER015W, strain faa2, active compounds read low 1.02 | locus YER016W, strain bim1, active compounds read low 1.02 | locus YER110C, active compounds read low 0.985 | locus YER111C, strain swi4, active compounds read low 1.02 | locus YER155C, strain BEM2 (second series), active compounds read low 1.03 | locus YER155C, strain BEM2, active compounds read low 0.998 | locus YER167W, strain BCK2, active compounds read low 0.989 | locus YFR010W, strain ubp6, active compounds read low 1.03 | locus YGL078C, strain dbp3, active compounds read low 0.993 | locus YGL086W, strain mad1, active compounds read low 1.01 | locus YGL167C, strain pmr1, active compounds read low 1.02 | locus YGL173C, strain kem1, active compounds read low 1.01 | locus YGL227W, strain vid30, active compounds read low 1.01 | locus YGL240W, strain doc1, active compounds read low 1.03 | locus YGL248W, strain PDE1, active compounds read low 1 | locus YGL253W, strain hxk2, active compounds read low 0.976 | locus YGR135W, strain pre9, active compounds read low 0.929 | locus YGR252W, strain gcn5, active compounds read low 1.04 | locus YHR013C, strain ard1, active compounds read low 1.05 | locus YHR027C, strain rpn1, active compounds read low 0.969 | locus YHR030C, strain SLT2, active compounds read low 0.995 and 0.963 | locus YHR079C, strain IRE1 (second series), active compounds read low 1.01 | locus YHR079C, strain IRE1, active compounds read low 0.925 | locus YHR094C, strain hxt1, active compounds read low 0.983 | locus YHR129C, strain ARP1, active compounds read low 0.999 | locus YHR142W, strain chs7, active compounds read low 1.01 | locus YHR200W, strain rpn10, active compounds read low 0.998 | locus YIL066C, strain RNR3, active compounds read low 0.987 | locus YIL073C, strain SPO22, active compounds read low 0.879 | locus YIL125W, strain kgd1, active compounds read low 0.992 | locus YIR030C, strain dcg1, active compounds read low 0.989 | locus YJL092W, strain hpr5, active compounds read low 1.02 | locus YJL095W, strain BCK1 (second series), active compounds read low 1.03 | locus YJL095W, strain BCK1, active compounds read low 0.995 and 0.989 | locus YJL115W, strain asf1, active compounds read low 1.02 | locus YJL129C, strain trk1, active compounds read low 1.04 | locus YJL134W, strain LCB3, active compounds read low 0.991 | locus YJL154C, strain vps35, active compounds read low 1.02 | locus YJL164C, strain tpk1, active compounds read low 0.996 | locus YJL166W, strain qcr8, active compounds read low 1.04 | locus YJL168C, strain set2, active compounds read low 0.994 | locus YJL187C, strain SWE1 (second series), active compounds read low 1.01 | locus YJL187C, strain SWE1, active compounds read low 1.03 | locus YJR043C, strain POL32, active compounds read low 0.995 | locus YJR066W, strain TOR1, active compounds read low 0.901 | locus YKL009W, strain mrt4, active compounds read low 0.993 | locus YKL068W, active compounds read low 0.985 | locus YKL085W, strain MDH1 (second series), active compounds read low 0.985 | locus YKL085W, strain MDH1, active compounds read low 0.985 | locus YKL160W, strain elf1, active compounds read low 1.02 | locus YKL190W, strain CNB1, active compounds read low 0.998 | locus YKR001C, strain vps1, active compounds read low 0.991 | locus YKR026C, strain gcn3, active compounds read low 1.03 | locus YKR091W, strain srl3, active compounds read low 1.01 | locus YLL001W, strain dnm1, active compounds read low 1.01 | locus YLL026W, active compounds read low 0.975 | locus YLL041C, strain sdh2, active compounds read low 1.02 | locus YLR027C, strain aat2, active compounds read low 1.01 | locus YLR039C, strain RIC1, active compounds read low 1 | locus YLR058C, strain SHM2, active compounds read low 0.988 | locus YLR102C, strain apc9, active compounds read low 0.993 | locus YLR113W, strain HOG1, active compounds read low 0.99 | locus YLR221C, strain rsa3, active compounds read low 0.98 | locus YLR258W, strain gsy2, active compounds read low 1 | locus YLR262C, strain YPT6 (second series), active compounds read low 1.01 | locus YLR262C, strain YPT6, active compounds read low 1.04 | locus YLR268W, strain sec22, active compounds read low 0.996 | locus YLR320W, strain mms22, active compounds read low 1 | locus YLR330W, strain CHS5, active compounds read low 0.993 | locus YLR342W, strain FKS1 (second series), active compounds read low 0.993 | locus YLR342W, strain FKS1, active compounds read low 1.02 | locus YLR357W, strain rsc2, active compounds read low 0.994 | locus YLR370C, strain arc18, active compounds read low 1.02 | locus YLR371W, strain rom2, active compounds read low 1 | locus YLR384C, strain iki3, active compounds read low 1.02 | locus YLR418C, strain cdc73, active compounds read low 0.922 | locus YML016C, strain PPZ1, active compounds read low 0.994 | locus YML032C, strain rad52, active compounds read low 1.01 | locus YML120C, strain ndi1, active compounds read low 1.05 | locus YML124C, strain tub3, active compounds read low 0.993 | locus YMR058W, strain fet3, active compounds read low 0.999 | locus YMR078C, strain ctf18, active compounds read low 0.996 | locus YMR125W, strain sto1, active compounds read low 1.01 | locus YMR129W, active compounds read low 1.01 | locus YMR205C, strain PFK2, active compounds read low 1.01 | locus YMR223W, strain ubp8, active compounds read low 0.959 | locus YMR231W, strain pep5, active compounds read low 1.02 | locus YMR263W, strain SAP30, active compounds read low 1 | locus YMR307W, strain GAS1, active compounds read low 1 | locus YNL067W, strain RPL9B, active compounds read low 1.02 | locus YNL071W, strain lat1, active compounds read low 0.97 | locus YNL153C, strain GIM3, active compounds read low 1.04 | locus YNL183C, strain NPR1, active compounds read low 0.967 | locus YNL209W, strain ssb2, active compounds read low 0.991 | locus YNL233W, strain BNI4, active compounds read low 0.994 | locus YNL248C, strain rpa49, active compounds read low 1.05 | locus YNL250W, strain rad50, active compounds read low 1.01 | locus YNL271C, strain bni1, active compounds read low 0.995 | locus YNL298W, strain CLA4, active compounds read low 1 | locus YNL307C, strain MCK1, active compounds read low 0.989 | locus YNL322C, strain KRE1 (second series), active compounds read low 1.04 | locus YNR049C, strain mso1, active compounds read low 1.02 | locus YNR052C, strain pop2, active compounds read low 0.998 | locus YOL012C, strain htz1 0.785 | locus YOL147C, strain pex11, active compounds read low 0.991 | locus YOR001W, strain rrp6, active compounds read low 1.05 | locus YOR061W, strain CKA2, active compounds read low 0.99 | locus YOR069W, strain VPS5, active compounds read low 0.992 | locus YOR070C, strain gyp1, active compounds read low 1.01 | locus YOR080W, strain dia2, active compounds read low 1.02 | locus YOR083W, strain WHI5, active compounds read low 0.984 | locus YOR106W, strain vam3, active compounds read low 0.962 | locus YOR136W, strain idh2, active compounds read low 1 | locus YOR144C, strain elg1, active compounds read low 0.99 | locus YOR184W, strain ser1, active compounds read low 0.991 | locus YOR231W, strain MKK1, active compounds read low 0.974 | locus YOR265W, strain rbl2, active compounds read low 1.02 | locus YOR270C, strain vph1, active compounds read low 1.05 | locus YOR290C, strain snf2, active compounds read low 1.03 | locus YOR316C, strain cot1, active compounds read low 0.992 | locus YPL051W, strain arl3, active compounds read low 1.02 | locus YPL078C, strain atp4, active compounds read low 1.01 | locus YPL106C, strain sse1, active compounds read low 1.07 | locus YPL240C, strain hsp82, active compounds read low 1.01 | locus YPL256C, strain CLN2, active compounds read low 0.916 | locus YPR119W, strain clb2, active compounds read low 0.998 | locus YPR141C, strain kar3, active compounds read low 0.983 | locus YPR163C, strain tif3, active compounds read low 1 | locus YPR167C, strain met16, active compounds read low 0.992 | strain wtn01, active compounds read low 0.972

From PubChem BioAssay AID1159580 (chemical genetic matrix, 2015)
